Holding throughout (experiment): DAPPL (digital affinity profiling via proximity ligation, sequencing); 10 mM Tris-HCl pH 7.5, 50 mM NaCl, 1 mM DTT, 4% glycerol, room temperature, 30 min; GST-TFs on glutathione beads, 16-mer random dsDNA library, 0.1% formaldehyde crosslink after washing; high values mean tight binding
Conditions in all cases: protein: recombinant; tags: N-terminal GST; dsDNA, one strand shown

In one assay the target is T1, FLI1 (Homo sapiens, UniProt Q01543 1-452).
T1 sequence: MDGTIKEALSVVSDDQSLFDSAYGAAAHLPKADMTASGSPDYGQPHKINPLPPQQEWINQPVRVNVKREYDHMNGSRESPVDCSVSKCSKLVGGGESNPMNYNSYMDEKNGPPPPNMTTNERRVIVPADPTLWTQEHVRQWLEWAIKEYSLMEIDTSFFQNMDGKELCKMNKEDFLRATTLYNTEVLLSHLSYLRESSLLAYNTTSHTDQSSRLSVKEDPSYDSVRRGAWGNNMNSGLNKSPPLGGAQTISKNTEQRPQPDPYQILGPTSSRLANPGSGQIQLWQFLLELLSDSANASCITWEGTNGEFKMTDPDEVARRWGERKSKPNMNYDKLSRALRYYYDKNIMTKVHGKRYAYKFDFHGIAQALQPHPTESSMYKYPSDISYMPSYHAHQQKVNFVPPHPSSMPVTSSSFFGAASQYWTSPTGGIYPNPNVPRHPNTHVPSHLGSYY
In a few lines:
(§1)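 Each value of binding signal is a hexamer's read frequency for a factor divided by the same hexamer's frequency in the tag-only sample. Barcoded, bead-captured GST fusions of human transcription factors made in yeast were pooled with that sample and incubated with 200 nmole of a random double-stranded 16-mer DNA library in Tris/NaCl/DTT/glycerol buffer at room temperature for 30 min. Washing, 0.1% formaldehyde crosslinking, proximity ligation, PCR and Illumina NextSeq500 sequencing followed.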

The target of another assay is T2, ELK1 (Homo sapiens, UniProt P19419 1-428).
T2 sequence: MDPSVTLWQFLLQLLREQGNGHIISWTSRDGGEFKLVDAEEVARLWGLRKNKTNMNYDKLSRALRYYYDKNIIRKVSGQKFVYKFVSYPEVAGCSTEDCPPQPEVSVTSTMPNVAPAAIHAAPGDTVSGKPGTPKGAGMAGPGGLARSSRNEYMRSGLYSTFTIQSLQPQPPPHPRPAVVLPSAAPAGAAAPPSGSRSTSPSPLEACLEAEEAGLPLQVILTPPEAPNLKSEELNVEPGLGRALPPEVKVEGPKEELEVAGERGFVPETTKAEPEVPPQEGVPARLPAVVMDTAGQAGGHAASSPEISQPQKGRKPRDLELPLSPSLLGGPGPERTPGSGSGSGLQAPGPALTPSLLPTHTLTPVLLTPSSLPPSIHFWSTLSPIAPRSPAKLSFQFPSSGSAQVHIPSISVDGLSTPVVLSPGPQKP
In a few lines: as §1

In a further assay the target is T3, GABPA (Homo sapiens, UniProt Q06546 1-454).
T3 sequence: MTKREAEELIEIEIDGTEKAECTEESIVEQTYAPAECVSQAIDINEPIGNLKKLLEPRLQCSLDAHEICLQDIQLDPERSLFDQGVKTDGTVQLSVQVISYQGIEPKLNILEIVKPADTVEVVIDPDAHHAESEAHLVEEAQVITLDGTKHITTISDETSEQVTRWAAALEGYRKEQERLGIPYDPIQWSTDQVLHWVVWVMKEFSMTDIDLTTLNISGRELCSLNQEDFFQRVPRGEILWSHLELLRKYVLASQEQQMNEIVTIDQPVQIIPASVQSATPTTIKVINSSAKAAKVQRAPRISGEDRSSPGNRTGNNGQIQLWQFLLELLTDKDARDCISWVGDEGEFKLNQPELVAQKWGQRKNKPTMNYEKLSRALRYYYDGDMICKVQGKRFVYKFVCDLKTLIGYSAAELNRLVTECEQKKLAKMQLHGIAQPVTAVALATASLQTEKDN
In a few lines:
as §1

The target in the next assay is T4, ERG (Homo sapiens, UniProt P11308 1-479).
T4 sequence: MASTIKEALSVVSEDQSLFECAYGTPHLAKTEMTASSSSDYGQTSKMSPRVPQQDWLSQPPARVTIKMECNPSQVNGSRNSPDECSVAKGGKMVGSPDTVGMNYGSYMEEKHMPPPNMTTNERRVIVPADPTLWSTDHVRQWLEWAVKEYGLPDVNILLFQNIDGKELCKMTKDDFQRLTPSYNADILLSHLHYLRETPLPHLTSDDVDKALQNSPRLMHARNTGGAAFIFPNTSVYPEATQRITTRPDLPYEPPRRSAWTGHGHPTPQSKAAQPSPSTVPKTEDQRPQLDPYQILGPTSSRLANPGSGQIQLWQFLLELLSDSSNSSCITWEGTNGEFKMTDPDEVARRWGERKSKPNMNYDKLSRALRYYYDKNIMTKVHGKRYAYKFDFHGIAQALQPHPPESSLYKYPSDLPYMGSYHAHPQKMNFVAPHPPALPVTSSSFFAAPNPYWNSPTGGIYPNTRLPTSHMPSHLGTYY
In a few lines: as §1

The next assay concerns the target ELF1 (Homo sapiens, UniProt P32519 1-619). In a few lines: as §1
Another assay deals with T5, EHF (Homo sapiens, UniProt Q9NZC4 1-300).
T5 sequence: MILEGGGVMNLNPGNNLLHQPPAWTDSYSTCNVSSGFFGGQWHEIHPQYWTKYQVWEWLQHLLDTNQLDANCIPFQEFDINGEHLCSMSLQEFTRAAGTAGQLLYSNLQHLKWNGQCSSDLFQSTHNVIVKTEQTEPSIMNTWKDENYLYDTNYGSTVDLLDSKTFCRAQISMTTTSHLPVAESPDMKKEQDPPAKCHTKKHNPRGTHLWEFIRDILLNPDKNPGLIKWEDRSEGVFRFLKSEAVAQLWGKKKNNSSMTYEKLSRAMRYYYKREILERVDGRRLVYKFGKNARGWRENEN
Put shortly:
as §1

For another assay, the target named is SPI1 (Homo sapiens, UniProt P17947 1-270). In a few lines: as §1
The next assay deals with SPIB (Homo sapiens, UniProt Q01892 1-262). Put shortly: as §1
In a further assay the target is T6, ELK3 (Homo sapiens, UniProt P41970 1-407).
T6 sequence: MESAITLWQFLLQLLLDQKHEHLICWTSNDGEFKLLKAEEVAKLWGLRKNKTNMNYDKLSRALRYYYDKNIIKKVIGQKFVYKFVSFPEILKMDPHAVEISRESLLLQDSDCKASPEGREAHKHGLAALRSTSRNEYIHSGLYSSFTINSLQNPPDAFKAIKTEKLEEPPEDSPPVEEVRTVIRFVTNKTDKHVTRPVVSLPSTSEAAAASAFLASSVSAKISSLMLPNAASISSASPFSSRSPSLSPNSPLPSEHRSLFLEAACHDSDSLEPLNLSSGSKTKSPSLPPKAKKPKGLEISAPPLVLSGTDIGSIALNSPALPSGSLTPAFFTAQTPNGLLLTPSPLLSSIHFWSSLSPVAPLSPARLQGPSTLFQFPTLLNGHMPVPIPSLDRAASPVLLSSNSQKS
In a few lines:
as §1

A further assay concerns the target T7, FEV (Homo sapiens, UniProt Q99581 1-238).
T7 sequence: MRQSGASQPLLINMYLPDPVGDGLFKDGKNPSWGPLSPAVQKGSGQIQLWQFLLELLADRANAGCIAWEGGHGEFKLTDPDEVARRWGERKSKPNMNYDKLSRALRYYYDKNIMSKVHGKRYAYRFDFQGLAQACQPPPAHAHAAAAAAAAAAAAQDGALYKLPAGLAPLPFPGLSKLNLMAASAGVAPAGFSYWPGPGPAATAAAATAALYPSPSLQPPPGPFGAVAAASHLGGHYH
In a few lines: as §1

The target in another assay is ETV5 (Homo sapiens, UniProt P41161 1-510). In a few lines:
as §1

The target in the next assay is T8, SPIC (Homo sapiens, UniProt Q8N5J4 1-248).
T8 sequence: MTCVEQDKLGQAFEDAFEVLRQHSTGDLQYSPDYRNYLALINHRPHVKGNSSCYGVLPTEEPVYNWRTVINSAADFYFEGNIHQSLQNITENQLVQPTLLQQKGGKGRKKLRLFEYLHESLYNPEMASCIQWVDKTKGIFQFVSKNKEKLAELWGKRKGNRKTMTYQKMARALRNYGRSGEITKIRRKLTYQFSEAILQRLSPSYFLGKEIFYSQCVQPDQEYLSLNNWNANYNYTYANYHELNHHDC
Put shortly:
as §1

For the next assay, the target named is ELF4 (Homo sapiens, UniProt Q99607 1-663). Put shortly: as §1
A further assay addresses T9, ELK4 (Homo sapiens, UniProt P28324-2 1-405).
T9 sequence: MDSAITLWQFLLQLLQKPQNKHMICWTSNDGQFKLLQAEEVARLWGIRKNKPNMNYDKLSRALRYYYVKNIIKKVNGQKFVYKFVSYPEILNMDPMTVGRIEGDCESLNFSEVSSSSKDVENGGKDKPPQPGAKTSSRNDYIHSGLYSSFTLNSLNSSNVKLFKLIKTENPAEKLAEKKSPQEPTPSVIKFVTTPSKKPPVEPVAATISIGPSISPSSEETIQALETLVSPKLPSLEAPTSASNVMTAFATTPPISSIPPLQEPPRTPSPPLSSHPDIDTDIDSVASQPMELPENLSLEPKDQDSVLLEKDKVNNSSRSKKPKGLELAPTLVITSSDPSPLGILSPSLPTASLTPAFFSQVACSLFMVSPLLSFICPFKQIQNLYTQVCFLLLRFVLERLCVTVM
In a few lines:
as §1

The next assay deals with T10, ETV2 (Homo sapiens, UniProt O00321 1-342).
T10 sequence: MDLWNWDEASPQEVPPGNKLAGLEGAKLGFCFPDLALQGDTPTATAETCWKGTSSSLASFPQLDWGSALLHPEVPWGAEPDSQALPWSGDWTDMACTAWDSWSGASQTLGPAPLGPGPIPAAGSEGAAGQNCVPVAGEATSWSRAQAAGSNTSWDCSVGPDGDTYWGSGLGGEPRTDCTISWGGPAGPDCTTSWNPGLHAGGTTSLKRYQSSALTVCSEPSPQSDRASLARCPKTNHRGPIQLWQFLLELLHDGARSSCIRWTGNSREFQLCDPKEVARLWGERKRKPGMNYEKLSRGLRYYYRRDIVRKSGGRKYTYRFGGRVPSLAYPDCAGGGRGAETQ
Put shortly: as §1

Another assay has as its target T11, ELF3 (Homo sapiens, UniProt P78545 1-371).
T11 sequence: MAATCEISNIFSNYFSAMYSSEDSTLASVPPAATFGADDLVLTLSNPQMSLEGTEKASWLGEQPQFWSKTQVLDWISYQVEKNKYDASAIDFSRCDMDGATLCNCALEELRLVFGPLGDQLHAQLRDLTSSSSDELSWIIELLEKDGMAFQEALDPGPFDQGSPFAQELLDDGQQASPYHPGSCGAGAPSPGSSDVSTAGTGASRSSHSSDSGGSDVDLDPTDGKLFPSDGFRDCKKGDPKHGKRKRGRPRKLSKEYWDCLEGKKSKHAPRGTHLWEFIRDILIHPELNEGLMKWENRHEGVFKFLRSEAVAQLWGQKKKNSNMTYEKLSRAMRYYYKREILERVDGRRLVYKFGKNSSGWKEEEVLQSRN
Put shortly:
as §1

The target in another assay is ETV1 (Homo sapiens, UniProt P50549 1-477). Put shortly:
as §1

ELF1, sequence (P32519 whole entry): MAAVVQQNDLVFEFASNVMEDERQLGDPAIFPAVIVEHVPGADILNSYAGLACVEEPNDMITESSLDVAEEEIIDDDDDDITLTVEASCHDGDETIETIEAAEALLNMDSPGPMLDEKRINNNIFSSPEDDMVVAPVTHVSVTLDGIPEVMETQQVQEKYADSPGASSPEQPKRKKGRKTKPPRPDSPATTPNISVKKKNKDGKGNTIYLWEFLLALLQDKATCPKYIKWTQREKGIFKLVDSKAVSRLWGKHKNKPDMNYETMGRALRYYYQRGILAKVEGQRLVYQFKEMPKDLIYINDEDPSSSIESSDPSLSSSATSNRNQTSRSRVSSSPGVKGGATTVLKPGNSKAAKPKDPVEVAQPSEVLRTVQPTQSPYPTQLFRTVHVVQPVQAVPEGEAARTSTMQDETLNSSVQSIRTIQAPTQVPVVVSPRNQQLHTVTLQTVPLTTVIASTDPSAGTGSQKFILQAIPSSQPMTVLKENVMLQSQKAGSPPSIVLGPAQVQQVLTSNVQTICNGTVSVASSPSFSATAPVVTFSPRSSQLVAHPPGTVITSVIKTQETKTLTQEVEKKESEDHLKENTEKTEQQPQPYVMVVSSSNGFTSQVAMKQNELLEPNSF
ETV5, sequence (P41161 whole entry): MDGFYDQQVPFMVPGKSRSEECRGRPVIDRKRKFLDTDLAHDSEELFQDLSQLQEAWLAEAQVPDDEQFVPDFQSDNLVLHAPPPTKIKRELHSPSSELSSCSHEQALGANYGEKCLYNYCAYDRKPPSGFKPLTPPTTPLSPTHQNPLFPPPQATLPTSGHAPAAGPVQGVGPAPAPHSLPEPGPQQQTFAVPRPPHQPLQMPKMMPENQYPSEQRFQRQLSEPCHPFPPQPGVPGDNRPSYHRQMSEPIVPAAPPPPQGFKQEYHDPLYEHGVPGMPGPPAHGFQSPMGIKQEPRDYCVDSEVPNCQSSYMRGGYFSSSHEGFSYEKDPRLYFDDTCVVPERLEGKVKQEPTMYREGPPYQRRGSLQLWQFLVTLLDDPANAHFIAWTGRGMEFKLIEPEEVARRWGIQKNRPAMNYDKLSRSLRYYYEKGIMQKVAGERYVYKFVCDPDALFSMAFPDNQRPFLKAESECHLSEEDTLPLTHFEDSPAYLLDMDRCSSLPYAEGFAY
ETV1, sequence (P50549 whole entry): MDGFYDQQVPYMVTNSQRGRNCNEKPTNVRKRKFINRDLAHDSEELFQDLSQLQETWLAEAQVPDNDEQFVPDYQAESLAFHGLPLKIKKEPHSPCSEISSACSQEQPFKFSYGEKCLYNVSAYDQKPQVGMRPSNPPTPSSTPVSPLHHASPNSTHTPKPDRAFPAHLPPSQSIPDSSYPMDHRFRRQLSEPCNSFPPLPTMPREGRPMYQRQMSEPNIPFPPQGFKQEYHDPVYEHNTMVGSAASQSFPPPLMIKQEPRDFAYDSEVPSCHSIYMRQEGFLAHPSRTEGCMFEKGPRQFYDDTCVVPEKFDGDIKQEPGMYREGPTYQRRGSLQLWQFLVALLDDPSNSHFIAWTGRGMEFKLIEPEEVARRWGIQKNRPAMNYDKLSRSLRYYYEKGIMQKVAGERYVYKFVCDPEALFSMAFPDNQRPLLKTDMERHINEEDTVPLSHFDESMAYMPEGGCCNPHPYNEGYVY
ELF4, sequence (Q99607 whole entry): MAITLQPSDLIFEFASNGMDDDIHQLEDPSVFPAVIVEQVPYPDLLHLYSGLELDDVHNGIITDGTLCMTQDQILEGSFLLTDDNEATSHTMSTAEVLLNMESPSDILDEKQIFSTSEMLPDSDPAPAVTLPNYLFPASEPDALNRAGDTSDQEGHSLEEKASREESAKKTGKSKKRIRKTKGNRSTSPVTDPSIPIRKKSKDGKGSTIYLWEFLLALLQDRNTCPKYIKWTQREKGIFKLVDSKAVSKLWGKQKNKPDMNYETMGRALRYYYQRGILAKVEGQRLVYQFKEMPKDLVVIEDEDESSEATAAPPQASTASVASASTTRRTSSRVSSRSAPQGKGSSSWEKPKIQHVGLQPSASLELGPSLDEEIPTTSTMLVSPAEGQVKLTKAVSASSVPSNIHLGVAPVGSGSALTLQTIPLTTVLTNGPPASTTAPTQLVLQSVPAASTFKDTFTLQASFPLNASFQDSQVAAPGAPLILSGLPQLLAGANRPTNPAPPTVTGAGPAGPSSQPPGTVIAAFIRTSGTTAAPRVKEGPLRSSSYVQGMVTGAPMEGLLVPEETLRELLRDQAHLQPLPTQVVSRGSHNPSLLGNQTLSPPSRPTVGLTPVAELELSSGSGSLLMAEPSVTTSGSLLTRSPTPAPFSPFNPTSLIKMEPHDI
SPIB, sequence (Q01892 whole entry): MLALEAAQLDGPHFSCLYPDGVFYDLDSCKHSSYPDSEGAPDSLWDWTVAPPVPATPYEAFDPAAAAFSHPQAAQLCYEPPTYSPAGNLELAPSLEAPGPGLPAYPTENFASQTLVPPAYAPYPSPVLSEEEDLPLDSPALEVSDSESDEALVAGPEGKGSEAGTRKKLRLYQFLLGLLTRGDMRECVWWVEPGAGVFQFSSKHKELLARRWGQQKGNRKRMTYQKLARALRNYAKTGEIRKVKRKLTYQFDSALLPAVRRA

GCATCC: the binding signal with FLI1 was 1.55 fold enrichment (6-mer frequency, TF over GST control); with ELK1 it was 1.67 fold enrichment (6-mer frequency, TF over GST control); with GABPA, 1.36 fold enrichment (6-mer frequency, TF over GST control); with ERG, 1.68 fold enrichment (6-mer frequency, TF over GST control); with ELF1, 1.44 fold enrichment (6-mer frequency, TF over GST control); with EHF it was 1.55 fold enrichment (6-mer frequency, TF over GST control). Moreover, the binding signal was 1.47 fold enrichment (6-mer frequency, TF over GST control) with SPI1; 1.6 fold enrichment (6-mer frequency, TF over GST control) in the assay with SPIB; 1.7 fold enrichment (6-mer frequency, TF over GST control) with ELK3; 1.73 fold enrichment (6-mer frequency, TF over GST control) with FEV; 1.68 fold enrichment (6-mer frequency, TF over GST control) in the assay with ETV5; 1.53 fold enrichment (6-mer frequency, TF over GST control) in the assay with SPIC. Also, the binding signal was 1.43 fold enrichment (6-mer frequency, TF over GST control) with ELF4; 1.28 fold enrichment (6-mer frequency, TF over GST control) with ELK4; 1.39 fold enrichment (6-mer frequency, TF over GST control) with ETV2; 1.53 fold enrichment (6-mer frequency, TF over GST control) in the assay with ELF3; 1.55 fold enrichment (6-mer frequency, TF over GST control) with ETV1.

These data come from article PMC7862700, “An all-to-all approach to the identification of sequence-specific readers for epigenetic DNA modifications on cytosine”.
